# Laboratory results: article PMC7862700, “An all-to-all approach to the identification of sequence-specific readers for epigenetic DNA modifications on cytosine”
# Key:
# Assay in all cases: DAPPL (digital affinity profiling via proximity ligation, sequencing); 10 mM Tris-HCl pH 7.5, 50 mM NaCl, 1 mM DTT, 4% glycerol, room temperature, 30 min; GST-TFs on glutathione beads, 16-mer random dsDNA library, 0.1% formaldehyde crosslink after washing; high values mean tight binding
# Details in all cases: protein: recombinant; tags: N-terminal GST; dsDNA, one strand shown
# ELK1 = molecular target: T1, ELK1 (Homo sapiens, UniProt P19419 1-428)
# T1 sequence: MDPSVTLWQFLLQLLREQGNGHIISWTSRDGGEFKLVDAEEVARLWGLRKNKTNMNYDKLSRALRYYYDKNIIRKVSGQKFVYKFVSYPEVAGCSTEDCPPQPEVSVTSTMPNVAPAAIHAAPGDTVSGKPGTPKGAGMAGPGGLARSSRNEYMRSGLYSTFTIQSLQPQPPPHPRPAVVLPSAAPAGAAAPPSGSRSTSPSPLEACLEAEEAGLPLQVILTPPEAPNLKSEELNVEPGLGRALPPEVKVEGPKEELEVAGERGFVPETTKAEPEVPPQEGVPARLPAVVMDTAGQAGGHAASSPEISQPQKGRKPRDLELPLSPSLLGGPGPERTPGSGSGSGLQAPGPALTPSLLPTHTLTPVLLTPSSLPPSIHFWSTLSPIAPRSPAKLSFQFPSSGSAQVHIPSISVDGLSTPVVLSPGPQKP
# Procedure, shortened: (§1)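 Sequencing on an Illumina NextSeq500 followed washing, crosslinking with 0.1% formaldehyde, proximity ligation (BsaI/T4 ligase, 1 h, 37 °C) and PCR amplification of pools that had been incubated for 30 min at room temperature with 200 nmole of a random double-stranded 16-mer DNA library in Tris/NaCl/DTT/glycerol buffer. Each pool held DNA-barcoded human transcription factors, expressed in yeast as GST fusions and captured on glutathione beads, plus a tag-only sample. Binding signal is a hexamer's read frequency for a factor divided by its frequency in the tag-only sample.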
# GABPA = molecular target: T2, GABPA (Homo sapiens, UniProt Q06546 1-454)
# T2 sequence: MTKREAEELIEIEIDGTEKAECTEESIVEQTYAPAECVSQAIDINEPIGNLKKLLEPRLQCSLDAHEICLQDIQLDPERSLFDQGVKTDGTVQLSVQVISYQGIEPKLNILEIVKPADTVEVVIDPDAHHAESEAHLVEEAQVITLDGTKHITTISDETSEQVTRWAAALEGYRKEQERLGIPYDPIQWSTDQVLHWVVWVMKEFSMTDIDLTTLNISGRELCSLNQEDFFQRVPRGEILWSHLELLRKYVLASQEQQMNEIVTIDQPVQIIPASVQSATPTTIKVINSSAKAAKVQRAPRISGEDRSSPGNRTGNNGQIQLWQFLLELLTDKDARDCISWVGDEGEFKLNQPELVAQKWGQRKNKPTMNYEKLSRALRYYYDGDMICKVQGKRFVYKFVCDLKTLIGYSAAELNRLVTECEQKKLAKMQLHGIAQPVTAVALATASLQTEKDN
# Procedure, shortened: as §1
# ERG = molecular target: T3, ERG (Homo sapiens, UniProt P11308 1-479)
# T3 sequence: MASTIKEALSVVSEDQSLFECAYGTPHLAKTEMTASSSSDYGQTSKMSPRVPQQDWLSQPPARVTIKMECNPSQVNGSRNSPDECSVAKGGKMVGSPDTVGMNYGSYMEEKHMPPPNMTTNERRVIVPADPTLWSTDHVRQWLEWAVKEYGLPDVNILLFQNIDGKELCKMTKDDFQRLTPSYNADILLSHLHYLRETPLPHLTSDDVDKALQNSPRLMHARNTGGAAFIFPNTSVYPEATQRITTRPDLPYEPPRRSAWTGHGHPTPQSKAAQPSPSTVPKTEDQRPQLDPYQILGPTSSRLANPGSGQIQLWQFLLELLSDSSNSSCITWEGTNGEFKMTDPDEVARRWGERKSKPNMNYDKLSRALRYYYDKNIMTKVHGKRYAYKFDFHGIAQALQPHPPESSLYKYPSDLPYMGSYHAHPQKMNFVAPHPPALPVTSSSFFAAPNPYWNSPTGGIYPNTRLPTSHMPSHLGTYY
# Procedure, shortened: as §1
# ELF1 = ELF1 (Homo sapiens, UniProt P32519 1-619)
# Procedure, shortened: as §1
# EHF = molecular target: T4, EHF (Homo sapiens, UniProt Q9NZC4 1-300)
# T4 sequence: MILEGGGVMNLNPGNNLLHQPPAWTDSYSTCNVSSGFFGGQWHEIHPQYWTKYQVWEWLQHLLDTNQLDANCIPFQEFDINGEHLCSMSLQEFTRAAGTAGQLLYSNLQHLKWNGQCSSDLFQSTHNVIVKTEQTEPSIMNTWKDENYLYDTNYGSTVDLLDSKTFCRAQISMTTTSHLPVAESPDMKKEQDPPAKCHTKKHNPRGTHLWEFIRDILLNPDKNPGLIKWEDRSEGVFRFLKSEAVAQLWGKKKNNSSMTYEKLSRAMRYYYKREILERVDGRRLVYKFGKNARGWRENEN
# Procedure, shortened: as §1
# FEV = molecular target: T5, FEV (Homo sapiens, UniProt Q99581 1-238)
# T5 sequence: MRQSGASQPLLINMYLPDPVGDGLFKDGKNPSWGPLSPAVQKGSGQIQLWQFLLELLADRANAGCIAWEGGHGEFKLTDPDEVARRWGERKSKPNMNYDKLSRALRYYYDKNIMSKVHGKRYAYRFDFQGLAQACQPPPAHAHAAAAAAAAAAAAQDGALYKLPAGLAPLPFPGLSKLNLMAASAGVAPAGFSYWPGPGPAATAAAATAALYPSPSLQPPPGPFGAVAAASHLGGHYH
# Procedure, shortened: as §1
# ETV5 = ETV5 (Homo sapiens, UniProt P41161 1-510)
# Procedure, shortened: as §1
# ELF4 = ELF4 (Homo sapiens, UniProt Q99607 1-663)
# Procedure, shortened: as §1
# ELK4 = molecular target: T6, ELK4 (Homo sapiens, UniProt P28324-2 1-405)
# T6 sequence: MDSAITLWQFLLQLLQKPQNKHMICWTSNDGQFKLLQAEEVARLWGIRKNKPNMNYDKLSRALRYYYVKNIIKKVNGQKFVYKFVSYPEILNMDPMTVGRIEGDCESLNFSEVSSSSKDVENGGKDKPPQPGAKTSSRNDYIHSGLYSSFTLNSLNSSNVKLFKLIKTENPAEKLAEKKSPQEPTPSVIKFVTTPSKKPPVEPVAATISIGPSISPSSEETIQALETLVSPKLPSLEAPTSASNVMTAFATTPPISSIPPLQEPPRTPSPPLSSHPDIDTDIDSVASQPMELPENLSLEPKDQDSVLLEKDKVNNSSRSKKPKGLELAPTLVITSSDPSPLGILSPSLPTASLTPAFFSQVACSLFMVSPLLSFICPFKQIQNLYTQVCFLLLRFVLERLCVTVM
# Procedure, shortened: as §1
# ETV2 = molecular target: T7, ETV2 (Homo sapiens, UniProt O00321 1-342)
# T7 sequence: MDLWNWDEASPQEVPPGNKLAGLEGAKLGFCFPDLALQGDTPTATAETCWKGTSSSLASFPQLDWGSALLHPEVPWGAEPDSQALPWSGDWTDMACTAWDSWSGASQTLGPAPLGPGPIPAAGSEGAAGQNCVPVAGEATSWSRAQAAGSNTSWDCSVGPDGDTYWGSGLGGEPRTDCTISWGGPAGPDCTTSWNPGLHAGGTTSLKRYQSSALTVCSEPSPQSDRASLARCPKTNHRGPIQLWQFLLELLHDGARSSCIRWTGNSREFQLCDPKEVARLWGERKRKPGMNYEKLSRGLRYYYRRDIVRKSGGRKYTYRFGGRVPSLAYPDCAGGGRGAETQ
# Procedure, shortened: as §1
# ERF = molecular target: T8, ERF (Homo sapiens, UniProt P50548 1-548)
# T8 sequence: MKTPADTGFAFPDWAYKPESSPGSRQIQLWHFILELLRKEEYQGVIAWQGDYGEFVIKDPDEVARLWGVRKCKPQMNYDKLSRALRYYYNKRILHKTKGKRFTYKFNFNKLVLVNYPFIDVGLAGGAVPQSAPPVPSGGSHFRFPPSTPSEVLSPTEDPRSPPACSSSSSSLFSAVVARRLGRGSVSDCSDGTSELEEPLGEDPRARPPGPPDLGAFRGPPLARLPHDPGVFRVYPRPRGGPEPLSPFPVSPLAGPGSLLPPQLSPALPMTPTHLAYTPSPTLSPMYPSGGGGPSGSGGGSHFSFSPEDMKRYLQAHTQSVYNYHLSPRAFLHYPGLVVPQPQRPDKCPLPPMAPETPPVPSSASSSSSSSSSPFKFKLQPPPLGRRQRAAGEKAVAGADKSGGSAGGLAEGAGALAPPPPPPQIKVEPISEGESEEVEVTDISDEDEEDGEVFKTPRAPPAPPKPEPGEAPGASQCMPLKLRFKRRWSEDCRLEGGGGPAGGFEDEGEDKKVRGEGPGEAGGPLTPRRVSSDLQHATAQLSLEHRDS
# Procedure, shortened: as §1
# ETV3L = molecular target: T9, ETV3L (Homo sapiens, UniProt Q6ZN32 1-361)
# T9 sequence: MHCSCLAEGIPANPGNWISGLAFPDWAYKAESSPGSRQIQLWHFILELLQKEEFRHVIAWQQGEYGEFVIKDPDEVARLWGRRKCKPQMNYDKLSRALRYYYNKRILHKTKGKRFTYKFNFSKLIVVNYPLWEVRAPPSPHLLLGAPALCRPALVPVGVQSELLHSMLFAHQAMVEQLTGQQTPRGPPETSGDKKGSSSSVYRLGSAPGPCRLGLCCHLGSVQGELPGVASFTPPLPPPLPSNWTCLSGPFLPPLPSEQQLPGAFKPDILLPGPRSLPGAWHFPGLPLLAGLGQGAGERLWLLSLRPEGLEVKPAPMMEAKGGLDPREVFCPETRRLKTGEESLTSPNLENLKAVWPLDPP
# Procedure, shortened: as §1
# ETS2 = molecular target: T10, ETS2 (Homo sapiens, UniProt P15036 1-469)
# T10 sequence: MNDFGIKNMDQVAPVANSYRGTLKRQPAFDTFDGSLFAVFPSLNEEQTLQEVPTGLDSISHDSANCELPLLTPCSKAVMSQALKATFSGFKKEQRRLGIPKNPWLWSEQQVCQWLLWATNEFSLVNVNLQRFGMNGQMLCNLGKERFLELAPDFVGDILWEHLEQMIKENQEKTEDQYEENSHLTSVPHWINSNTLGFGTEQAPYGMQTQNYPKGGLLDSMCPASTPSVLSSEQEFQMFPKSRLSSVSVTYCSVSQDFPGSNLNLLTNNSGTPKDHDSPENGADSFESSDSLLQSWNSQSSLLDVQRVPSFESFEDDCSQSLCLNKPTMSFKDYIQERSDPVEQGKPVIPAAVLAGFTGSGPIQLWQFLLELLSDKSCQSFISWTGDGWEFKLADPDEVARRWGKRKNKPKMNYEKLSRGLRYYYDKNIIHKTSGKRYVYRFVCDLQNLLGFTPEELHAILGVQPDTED
# Procedure, shortened: as §1
# ETV7 = molecular target: T11, ETV7 (Homo sapiens, UniProt Q9Y603 1-341)
# T11 sequence: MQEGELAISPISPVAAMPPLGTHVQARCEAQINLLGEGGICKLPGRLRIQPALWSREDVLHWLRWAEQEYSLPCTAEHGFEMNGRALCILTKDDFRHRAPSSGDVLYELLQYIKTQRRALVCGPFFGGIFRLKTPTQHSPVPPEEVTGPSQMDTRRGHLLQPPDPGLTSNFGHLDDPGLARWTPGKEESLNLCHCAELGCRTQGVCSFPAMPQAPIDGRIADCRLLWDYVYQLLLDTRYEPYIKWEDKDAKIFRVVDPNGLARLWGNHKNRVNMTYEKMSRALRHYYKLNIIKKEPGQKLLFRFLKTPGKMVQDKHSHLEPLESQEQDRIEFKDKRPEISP
# Procedure, shortened: as §1
# Sequence of ELF4 (Q99607 whole entry): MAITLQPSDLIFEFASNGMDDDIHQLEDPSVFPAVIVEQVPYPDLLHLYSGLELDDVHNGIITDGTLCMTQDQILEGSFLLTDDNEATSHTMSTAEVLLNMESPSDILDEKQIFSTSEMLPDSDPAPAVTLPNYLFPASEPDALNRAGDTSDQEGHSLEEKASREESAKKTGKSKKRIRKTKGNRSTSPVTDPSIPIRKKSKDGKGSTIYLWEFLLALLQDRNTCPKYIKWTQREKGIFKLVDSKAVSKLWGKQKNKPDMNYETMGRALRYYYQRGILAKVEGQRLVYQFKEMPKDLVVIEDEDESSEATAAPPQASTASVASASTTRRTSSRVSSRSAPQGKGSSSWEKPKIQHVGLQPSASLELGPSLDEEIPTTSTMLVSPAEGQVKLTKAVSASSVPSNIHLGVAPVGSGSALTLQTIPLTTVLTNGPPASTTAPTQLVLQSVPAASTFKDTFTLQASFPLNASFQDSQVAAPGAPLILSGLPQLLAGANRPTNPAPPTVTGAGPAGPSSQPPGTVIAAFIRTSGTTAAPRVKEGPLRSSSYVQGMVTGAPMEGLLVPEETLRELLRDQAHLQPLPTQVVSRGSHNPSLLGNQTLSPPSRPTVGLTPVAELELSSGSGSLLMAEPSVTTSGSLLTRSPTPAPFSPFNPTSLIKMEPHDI
# Sequence of ELF1 (P32519 whole entry): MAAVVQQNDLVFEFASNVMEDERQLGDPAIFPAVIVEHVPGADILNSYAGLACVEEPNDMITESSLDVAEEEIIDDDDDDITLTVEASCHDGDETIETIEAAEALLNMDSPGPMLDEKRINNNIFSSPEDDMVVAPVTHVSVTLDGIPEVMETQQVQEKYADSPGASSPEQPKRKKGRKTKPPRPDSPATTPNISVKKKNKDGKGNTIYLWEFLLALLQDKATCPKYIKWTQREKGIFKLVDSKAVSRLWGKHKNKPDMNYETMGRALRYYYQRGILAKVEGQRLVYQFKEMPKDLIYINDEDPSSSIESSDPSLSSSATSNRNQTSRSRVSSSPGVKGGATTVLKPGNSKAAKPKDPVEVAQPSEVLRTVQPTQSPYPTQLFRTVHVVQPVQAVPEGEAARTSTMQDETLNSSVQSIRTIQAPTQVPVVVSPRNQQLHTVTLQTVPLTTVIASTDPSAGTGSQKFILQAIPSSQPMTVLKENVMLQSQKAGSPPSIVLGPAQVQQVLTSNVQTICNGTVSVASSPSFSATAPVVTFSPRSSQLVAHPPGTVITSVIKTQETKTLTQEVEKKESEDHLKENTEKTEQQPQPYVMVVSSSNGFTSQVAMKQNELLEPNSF
# Sequence of ETV5 (P41161 whole entry): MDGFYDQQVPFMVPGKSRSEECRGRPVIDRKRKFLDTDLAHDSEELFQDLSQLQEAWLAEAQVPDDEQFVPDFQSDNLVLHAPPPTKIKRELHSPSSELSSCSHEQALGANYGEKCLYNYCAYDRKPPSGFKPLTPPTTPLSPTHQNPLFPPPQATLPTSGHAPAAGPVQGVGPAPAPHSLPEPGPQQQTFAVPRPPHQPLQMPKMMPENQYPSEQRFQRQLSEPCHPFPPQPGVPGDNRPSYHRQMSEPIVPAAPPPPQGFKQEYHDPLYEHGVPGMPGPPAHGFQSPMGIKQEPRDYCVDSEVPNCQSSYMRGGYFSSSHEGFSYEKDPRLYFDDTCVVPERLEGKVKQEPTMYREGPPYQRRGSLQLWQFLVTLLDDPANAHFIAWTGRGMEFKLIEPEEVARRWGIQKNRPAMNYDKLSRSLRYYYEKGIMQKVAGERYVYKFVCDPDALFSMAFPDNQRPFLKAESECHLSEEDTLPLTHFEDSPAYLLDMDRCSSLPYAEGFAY
sequence,measurement,setting,value
ACAGCA,binding signal,ELK1,"1.03 fold enrichment (6-mer frequency, TF over GST control)"
same,binding signal,GABPA,"1.08 fold enrichment (6-mer frequency, TF over GST control)"
same,binding signal,ERG,"1 fold enrichment (6-mer frequency, TF over GST control)"
same,binding signal,ELF1,"1.06 fold enrichment (6-mer frequency, TF over GST control)"
same,binding signal,EHF,"1.03 fold enrichment (6-mer frequency, TF over GST control)"
same,binding signal,FEV,"1 fold enrichment (6-mer frequency, TF over GST control)"
same,binding signal,ETV5,"1.03 fold enrichment (6-mer frequency, TF over GST control)"
same,binding signal,ELF4,"1.04 fold enrichment (6-mer frequency, TF over GST control)"
same,binding signal,ELK4,"1.02 fold enrichment (6-mer frequency, TF over GST control)"
same,binding signal,ETV2,"1.06 fold enrichment (6-mer frequency, TF over GST control)"
same,binding signal,ERF,"1.07 fold enrichment (6-mer frequency, TF over GST control)"
same,binding signal,ETV3L,"1.06 fold enrichment (6-mer frequency, TF over GST control)"
same,binding signal,ETS2,"1.09 fold enrichment (6-mer frequency, TF over GST control)"
same,binding signal,ETV7,"1.15 fold enrichment (6-mer frequency, TF over GST control)"
